Experimental findings from PubChem BioAssay (EPA / NIEHS) are described below.

Several values for one entry are separate records, joined by “and”; a condition that tells them apart may be missing. Equal values may be shown once. Results filed as inconclusive are left out. The source holds several records for some structures; these can differ, active in one and inactive in another. Activity calls are given as the source filed them. How the source made its calls: active means hit-call score of the fitted dose curve at least 0.9, where 1 is the maximum; inconclusive means response in the unintended direction; inactive means score below 0.9.

One test deals with NCBI gene 100848466. The experiment in a line: NVS_NR_bPR: NovaScreen (NVS) Nuclear Receptor Binding Assay for bovine Progextron Receptor (PR) (AID 2283343).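 Further: actives lower bound radioligand signal below DMSO meaning displacement of the label.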 Put shortly:
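Scintillation counts of bound radioligand were read 18 hours after chemical addition to membranes extracted from bovine uterus. Displacement was scored as loss of signal relative to DMSO controls. Screening began at 25 uM in duplicate.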

The target in test [1] is bovine Estrogen Receptor (ER), ESR1 (gene 407238) (UniProt P49884). The experiment in a line: NVS_NR_bER: NovaScreen (NVS) Nuclear Receptor Binding Assay for bovine Estrogen Receptor (ER) (AID 2283345).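 Further: actives lower the bound radioligand count which means they displace the ER ligand.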 Summed up:
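Displacement of a radioligand from estrogen receptor in bovine uterine membrane preparations; scintillation signal taken at 18 hours, DMSO as baseline. Single-concentration duplicates (25 uM) preceded concentration-response follow-up of actives.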

Test [2] addresses chimpanzee Androgen Receptor (AR), AR (gene 747460) (UniProt O97775). The test can be described thus: NVS_NR_cAR: NovaScreen (NVS) Nuclear Receptor Binding Assay for chimpanzee Androgen Receptor (AR) (AID 2283346).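 Further: a loss of bound radioligand signal versus DMSO counts as binding.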 Summed up: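 Radioligand binding to chimpanzee AR expressed in Sf9/Sf21 cells, cell-free, measured 72 h after dosing by lysate-based scintillation counting. Loss of signal vs DMSO; initial duplicate screen at 25 uM, actives retested in concentration series.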

Test [3] has as its target Estrogen receptor (Homo sapiens) (UniProt P03372). The experiment in a line: NVS_NR_hER: NovaScreen (NVS) Nuclear Receptor Binding Assay for human Estrogen Receptor (ER) (AID 2283348). Summed up:
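MCF7-derived receptor extract, radiolabelled ligand, competitive displacement. Read: scintillation counts at 18 h. DMSO = negative control/baseline. Primary 25 uM duplicate; follow-up concentration–response.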

Test [4] has the same target. The experiment in a line: OT_ER_ERaERa_1440: Odyssey Thera (OT) 24-hour HEK293T Protein-Complementation Assay for Estrogen Receptor-alpha/-alpha Homodimer (AID 2283349).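 Further: hits raise fluorescence above DMSO for agonists and antagonists alike.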 Summed up: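 Cells (HEK293T) carrying the fragment-tagged ERα LBD (aa 310-547) pair are treated with chemical for 24 hours. Nuclear and/or cytoplasmic fluorescence is then quantified on a laser scanning cytometer. Activity is scored as signal gain against DMSO.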

Test [5] has as its target Bile acid receptor (Homo sapiens) (UniProt Q96RI1). The experiment in a line: NVS_NR_hFXR_Antagonist: NovaScreen (NVS) Nuclear Receptor Binding Assay for human Farnesoid X Receptor Antagonism (FXR) (AID 2283350). Summed up:
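Antagonist-format time-resolved FRET binding assay with extracted human receptor protein, read 1 hour after compound addition. Compounds first screened at 25 uM in duplicate, then actives tested in concentration series, with loss of signal relative to DMSO.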

Test [6] has as its target Estrogen receptor (Homo sapiens) (UniProt P03372). The experiment in a line: OT_ER_ERaERa_0480: Odyssey Thera (OT) 8-hour HEK293T Protein-Complementation Assay for Estrogen Receptor-alpha/-alpha Homodimer (AID 2283351).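 Further: rise in fluorescence from reassembled reporter fragments on ERα LBD homodimer in nucleus or whole cell.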 Summed up:
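Measures ERα LBD (aa 310-547) homodimer complementation in stably transfected HEK293T at 8 h post-dose, with fluorescence intensity quantified on a laser scanning cytometer relative to DMSO controls.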

Test [7] addresses human Constitutive Androstane Receptor (CAR), NR1I3 (gene 9970) (UniProt Q14994). The test can be described thus: NVS_NR_hCAR_Antagonist: NovaScreen (NVS) Nuclear Receptor Binding Assay for human Constitutive Androstane Receptor Antagonism (CAR) (AID 2283344). Put shortly:
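Single 25 uM duplicate primary screen, with concentration-series follow-up on actives. Cell-free binding format run in antagonist mode, TR-FRET signal taken 1 h post-dose; activity is signal loss relative to DMSO.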

Sequence of chimpanzee Androgen Receptor (AR), AR (gene 747460) (O97775 whole entry, looked up): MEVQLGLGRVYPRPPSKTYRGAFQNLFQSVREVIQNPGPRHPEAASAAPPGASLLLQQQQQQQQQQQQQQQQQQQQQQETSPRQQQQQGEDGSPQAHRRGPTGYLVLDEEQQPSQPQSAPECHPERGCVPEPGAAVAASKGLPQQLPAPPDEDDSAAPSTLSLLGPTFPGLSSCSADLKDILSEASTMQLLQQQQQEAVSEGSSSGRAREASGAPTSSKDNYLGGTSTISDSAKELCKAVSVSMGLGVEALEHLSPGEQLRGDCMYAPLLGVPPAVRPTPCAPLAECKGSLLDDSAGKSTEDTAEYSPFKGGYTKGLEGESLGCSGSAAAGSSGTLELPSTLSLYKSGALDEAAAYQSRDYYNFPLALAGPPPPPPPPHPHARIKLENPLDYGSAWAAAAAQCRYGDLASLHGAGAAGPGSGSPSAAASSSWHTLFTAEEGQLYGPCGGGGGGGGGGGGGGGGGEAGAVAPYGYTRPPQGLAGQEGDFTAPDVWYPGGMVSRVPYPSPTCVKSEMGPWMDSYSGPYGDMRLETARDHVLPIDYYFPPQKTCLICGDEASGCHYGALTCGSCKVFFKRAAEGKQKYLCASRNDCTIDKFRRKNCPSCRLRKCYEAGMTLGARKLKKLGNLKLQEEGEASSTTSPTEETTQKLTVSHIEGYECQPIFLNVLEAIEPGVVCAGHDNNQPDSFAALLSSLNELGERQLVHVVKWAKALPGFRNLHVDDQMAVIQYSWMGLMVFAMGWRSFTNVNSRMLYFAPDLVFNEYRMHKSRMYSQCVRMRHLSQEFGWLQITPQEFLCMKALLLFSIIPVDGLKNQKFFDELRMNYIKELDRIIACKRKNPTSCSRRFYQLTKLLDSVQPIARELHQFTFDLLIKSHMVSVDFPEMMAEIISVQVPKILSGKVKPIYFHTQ
Sequence of Estrogen receptor (Homo sapiens) (P03372 whole entry, looked up, the tested form may be a part): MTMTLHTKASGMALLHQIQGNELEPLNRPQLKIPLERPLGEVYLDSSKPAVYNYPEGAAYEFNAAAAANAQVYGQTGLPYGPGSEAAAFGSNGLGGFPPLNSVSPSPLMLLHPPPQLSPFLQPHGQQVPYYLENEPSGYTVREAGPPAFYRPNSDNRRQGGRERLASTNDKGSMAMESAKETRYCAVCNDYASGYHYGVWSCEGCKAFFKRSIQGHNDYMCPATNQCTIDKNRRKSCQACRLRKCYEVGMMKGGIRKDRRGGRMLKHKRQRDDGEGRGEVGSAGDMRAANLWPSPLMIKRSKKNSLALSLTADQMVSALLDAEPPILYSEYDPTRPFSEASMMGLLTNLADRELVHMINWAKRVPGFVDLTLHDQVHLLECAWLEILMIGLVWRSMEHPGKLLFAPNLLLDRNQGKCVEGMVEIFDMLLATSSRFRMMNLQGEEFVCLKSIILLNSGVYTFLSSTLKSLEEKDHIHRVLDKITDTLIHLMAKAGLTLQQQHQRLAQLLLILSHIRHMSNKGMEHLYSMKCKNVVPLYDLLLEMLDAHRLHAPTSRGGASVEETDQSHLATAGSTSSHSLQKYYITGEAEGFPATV
Sequence of bovine Estrogen Receptor (ER), ESR1 (gene 407238) (P49884 whole entry, looked up): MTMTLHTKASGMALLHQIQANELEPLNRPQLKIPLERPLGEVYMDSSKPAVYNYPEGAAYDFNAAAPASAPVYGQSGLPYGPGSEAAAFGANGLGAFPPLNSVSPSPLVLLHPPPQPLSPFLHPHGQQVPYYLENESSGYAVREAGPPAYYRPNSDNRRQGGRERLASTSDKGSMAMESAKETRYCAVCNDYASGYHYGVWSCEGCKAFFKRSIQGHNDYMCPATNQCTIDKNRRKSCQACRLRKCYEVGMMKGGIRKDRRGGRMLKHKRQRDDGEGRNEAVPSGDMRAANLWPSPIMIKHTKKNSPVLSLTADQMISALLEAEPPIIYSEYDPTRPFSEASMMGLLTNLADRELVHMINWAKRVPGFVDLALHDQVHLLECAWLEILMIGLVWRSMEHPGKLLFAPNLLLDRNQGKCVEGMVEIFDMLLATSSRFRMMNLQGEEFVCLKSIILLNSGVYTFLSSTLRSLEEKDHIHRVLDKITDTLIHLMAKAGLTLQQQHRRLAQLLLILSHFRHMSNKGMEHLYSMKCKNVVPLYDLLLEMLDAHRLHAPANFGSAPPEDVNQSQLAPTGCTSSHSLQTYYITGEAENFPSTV
Sequence of Bile acid receptor (Homo sapiens) (Q96RI1 whole entry, looked up): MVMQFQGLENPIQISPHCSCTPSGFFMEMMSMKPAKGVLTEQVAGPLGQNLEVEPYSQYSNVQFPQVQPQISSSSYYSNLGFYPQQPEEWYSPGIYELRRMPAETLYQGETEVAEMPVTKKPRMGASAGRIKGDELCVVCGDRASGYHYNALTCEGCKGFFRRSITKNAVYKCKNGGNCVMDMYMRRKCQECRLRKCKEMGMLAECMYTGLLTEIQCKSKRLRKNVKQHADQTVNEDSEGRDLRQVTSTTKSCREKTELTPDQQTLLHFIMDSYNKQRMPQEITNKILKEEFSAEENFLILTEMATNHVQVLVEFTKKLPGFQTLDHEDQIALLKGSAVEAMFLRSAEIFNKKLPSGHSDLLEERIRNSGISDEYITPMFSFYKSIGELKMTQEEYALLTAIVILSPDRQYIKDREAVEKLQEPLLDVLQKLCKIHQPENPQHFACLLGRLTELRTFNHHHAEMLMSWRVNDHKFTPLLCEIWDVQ
Sequence of human Constitutive Androstane Receptor (CAR), NR1I3 (gene 9970) (Q14994 whole entry, looked up): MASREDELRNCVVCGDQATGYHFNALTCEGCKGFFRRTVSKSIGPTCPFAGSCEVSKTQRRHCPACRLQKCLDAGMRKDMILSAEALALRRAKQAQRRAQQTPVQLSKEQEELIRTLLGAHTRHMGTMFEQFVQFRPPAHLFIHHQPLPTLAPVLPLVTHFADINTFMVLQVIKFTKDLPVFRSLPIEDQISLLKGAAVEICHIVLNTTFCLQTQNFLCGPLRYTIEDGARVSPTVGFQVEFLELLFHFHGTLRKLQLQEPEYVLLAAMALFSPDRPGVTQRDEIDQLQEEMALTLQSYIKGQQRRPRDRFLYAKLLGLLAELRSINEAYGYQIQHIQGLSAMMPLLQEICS

In general, AC50 refers to the concentration at which the activity in the assay is half-maximal. Consider `C[C@]12CCC(=O)C=C1CC[C@@H]1[C@@H]2CC[C@]2(C)C(=O)CC[C@@H]12`, for which the AC50 in the test with NCBI gene 100848466 is 12.8 µM (active); in test [1], 25 µM (active); in test [2], 0.182 µM (active); in test [3] it was 38.5 µM (active); in test [5], 1.35 µM (active). In addition, the molecule was called inactive in test [3], in test [4] and in test [6].

Take `CC1=C2C[C@H]3[C@@H](CC=C4C[C@@H](O)CC[C@@]43C)[C@@H]2CC[C@]12O[C@@H]1C[C@H](C)CN[C@H]1[C@H]2C`: the molecule was called inactive in test [7], in test [4] and in test [6].

In the case of `Nc1ccc(-c2ccc(N)cc2)cc1`, in test [2], the AC50 is 19.9 µM (active). The call in test [3], in test [4] and in test [6] was inactive.

Regarding `CO/C=C(/C(=O)OC)c1ccccc1COc1cccc(C(F)(F)F)n1`, the molecule was classed as inactive in test [1], in test [3], in test [4] and in test [6].

Turning to `CC(C)(c1ccccc1)c1ccc(O)cc1`, the AC50 was 19.2 µM (active) with NCBI gene 100848466; 11.5 µM (active) [middle of 4 runs] in test [1]; 25 µM (active) in test [2]; 11.9 µM (active) and 12 µM (active) and 12.1 µM (active) in test [4]; 11.9 µM (active) and 12 µM (active) in test [6].

Regarding `Cc1ccc(O)c(C)c1`, the result in test [3], in test [4] and in test [6] was inactive.

`O=C(NC(=O)c1c(F)cccc1F)Nc1cc(Cl)c(OC(F)(F)C(F)F)c(Cl)c1`: the molecule was called inactive in test [4] and in test [6].

With `Cc1cccc([N+](=O)[O-])c1`, the molecule was classed as inactive in test [3], in test [4] and in test [6].

`CC(C)C(=O)OCC(C)(C)C(OC(=O)C(C)C)C(C)C` (configuration not stated): the result in test [4] was inactive.

`C=CC(=O)NCNC(=O)C=C`: the result in test [3], in test [4] and in test [6] was inactive.

Take `N#Cc1ccc(N(CC(N)=O)CC(F)(F)F)cc1C(F)(F)F`: the AC50 in test [2] was 0.0178 µM (active). Moreover, the result in test [4] and in test [6] was inactive.

Consider `ClC1=C(Cl)[C@]2(Cl)[C@@H]3[C@H]4C[C@H]([C@@H]5O[C@H]45)[C@@H]3[C@@]1(Cl)C2(Cl)Cl`, for which the result in test [3], in test [4] and in test [6] was inactive.

Turning to `CCSC(=O)N(CC)C1CCCCC1`, the result in test [4] and in test [6] was inactive.

On to `Nn1cnnc1`, for which the result in test [3], in test [4] and in test [6] was inactive.

As for `CN(C)c1nc(=O)n(C2CCCCC2)c(=O)n1C`, the molecule was classed as inactive in test [4] and in test [6].

In the case of `Cc1ccccc1O`, the molecule was called inactive in test [4] and in test [6].

Regarding `CN(C)CCO`, the molecule was called inactive in test [4] and in test [6].

In the case of `O=C(N[C@H]1CN2CCC1CC2)c1cc2ccoc2cn1`, the call in test [4] and in test [6] was inactive.

Consider `Cc1ccccc1[N+](=O)[O-]`, for which the molecule was classed as inactive in test [4] and in test [6].

As for `c1ccc(-c2ccccc2)cc1`, the result in test [3], in test [4] and in test [6] was inactive.

`ClC1=C(Cl)[C@]2(Cl)[C@@H]3[C@@H]4C[C@@H]([C@H]5O[C@@H]45)[C@@H]3[C@@]1(Cl)C2(Cl)Cl`: the molecule was classed as inactive in test [3], in test [4] and in test [6].

For `C1CC2OC2CC1C1CO1` (configuration not stated), the outcome in test [4] and in test [6] was inactive.

For `O=C(NC(=O)c1cc(F)c(F)cc1Cl)Nc1cc(F)ccc1N1CCC(C(=O)O)CC1`, the outcome in test [4] and in test [6] was inactive.

`O=S(=O)(O)C(F)(F)C(F)(F)C(F)(F)C(F)(F)F`: the outcome in test [4] was inactive.

For `COS(=O)(=O)OC`, the result in test [4] and in test [6] was inactive.

With `Cc1cccc(C)c1N`, the molecule was classed as inactive in test [4] and in test [6].

In the case of `Clc1ccc(C(Cl)(Cl)Cl)cc1`, the molecule was called inactive in test [4], in test [5] and in test [6].

Turning to `COc1ccc(O)c(C(C)(C)C)c1`, the AC50 in test [2] is 27.7 µM (active). Also, the molecule was called inactive in test [3], in test [4] and in test [6].

Consider `CCC(C)c1cc([N+](=O)[O-])cc([N+](=O)[O-])c1O` (configuration not stated), for which the molecule was called inactive in test [4] and in test [6].

For the molecule `Clc1ccc(Cl)cc1`, the call in test [4] and in test [6] was inactive.

As to `CCOC(=O)C(O)(c1ccc(Cl)cc1)c1ccc(Cl)cc1`, the concentration at half-maximal activity (AC50) in test [2] is 6.34 µM (active). Moreover, the molecule was called inactive in test [3], in test [4] and in test [6].

With `OCC(O)CO`, the molecule was classed as inactive in test [4] and in test [6].

With `CCOP(=S)(OCC)SCSC(C)(C)C`, the molecule was classed as inactive in test [4] and in test [6].

In the case of `O=C(O)C(F)(F)C(F)(F)C(F)(F)C(F)(F)C(F)(F)F`, the molecule was classed as inactive in test [2], in test [4] and in test [6].

Turning to `Sc1ccccc1`, the molecule was called inactive in test [4] and in test [6].

In the case of `C=CC(N)=O`, the outcome in test [4] and in test [6] was inactive.

As for `CC#Cc1cc(C)nc(Nc2ccccc2)n1`, the result in test [4] and in test [6] was inactive.

For `CCCCCCOC(=O)c1ccccc1C(=O)OCCCCCC`, the result in test [4] and in test [6] was inactive.
